This is an account of results in PubChem BioAssay (EPA / NIEHS).

A short description of assay [1]: BSK_CASM3C_SRB: Viability Assessment in the BioMAP Diversity Plus: CASM3C Assay (AID 2283050).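 Further: cells exposed to compound for 24 h.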 The settings on record: primary human coronary artery smooth muscle cells.
Read-out in assay [2]: Thrombomodulin, THBD (gene 7056)
Description: BSK_CASM3C_Thrombomodulin: BioMAP Diversity Plus: CASM3C Assay for Thrombomodulin Biomarker Activity (AID 2283051).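 Further: thrombomodulin protein level measured by ELISA 24 h after dosing.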 The following applies: primary human coronary artery smooth muscle cells; actives raise or lower the signal.

Read-out in assay [3]: Tissue Factor, F3 (gene 2152)
Description: BSK_CASM3C_TissueFactor: BioMAP Diversity Plus: CASM3C Assay for Tissue Factor Biomarker Activity (AID 2283052).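 Further: cell surface tissue factor protein level read by ELISA.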 The following applies: primary human coronary artery smooth muscle cells; actives raise or lower the signal.

Read-out in assay [4]: Interferon-gamma inducible Protein 10 (IP10), CXCL10 (gene 3627)
Description: BSK_hDFCGF_IP10: BioMAP Diversity Plus: hDFCGF Assay for Interferon-gamma inducible Protein 10 (IP10) Biomarker Activity (AID 2283053). The settings on record: primary human foreskin fibroblasts; actives raise or lower the signal. A digest of the protocol:
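Primary human foreskin fibroblasts exposed to chemicals for 24 h. IP-10 measured by ELISA; changes fitted bidirectionally against DMSO baseline.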

Read-out in assay [5]: Urokinase-type plasminogen activator receptor (uPAR), PLAUR (gene 5329)
Description: BSK_CASM3C_uPAR: BioMAP Diversity Plus: CASM3C Assay for Urokinase-type plasminogen activator receptor (uPAR) Biomarker Activity (AID 2283054).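 Further: cell-surface uPAR protein level quantified by ELISA.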 The settings on record: primary human coronary artery smooth muscle cells; actives raise or lower the signal.

Read-out in assay [6]: Vascular cell adhesion molecule 1 (VCAM1), VCAM1 (gene 7412)
Description: BSK_CASM3C_VCAM1: BioMAP Diversity Plus: CASM3C Assay for Vascular cell adhesion molecule 1 (VCAM1) Biomarker Activity (AID 2283055).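 Further: VCAM-1 protein level quantified by ELISA on the cells.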 The settings on record: primary human coronary artery smooth muscle cells; actives raise or lower the signal.

Read-out in assay [7]: Collagen III, COL3A1 (gene 1281)
Description: BSK_hDFCGF_CollagenIII: BioMAP Diversity Plus: hDFCGF Assay for Collagen III Biomarker Activity (AID 2283056). The following applies: primary human foreskin fibroblasts; actives raise or lower the signal. A digest of the protocol: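 ELISA readout of Collagen III in human dermal (foreskin) fibroblasts, taken 24 h post-treatment. Gain or loss relative to DMSO vehicle fitted in both directions.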

Read-out in assay [8]: Epidermal growth factor receptor (EGFR), EGFR (gene 1956)
Description: BSK_hDFCGF_EGFR: BioMAP Diversity Plus: hDFCGF Assay for Epidermal growth factor receptor (EGFR) Biomarker Activity (AID 2283057). The settings on record: primary human foreskin fibroblasts; actives raise or lower the signal. Put shortly:
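Primary human foreskin fibroblasts (hDFCGF system), sampled 24 h after dosing; EGFR quantified by ELISA. Bidirectional fit relative to DMSO baseline; SRB total-protein staining in parallel cultures for cytotoxicity.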

The nature of assay [9]: BSK_hDFCGF_Proliferation: Cell Proliferation Assessment in the BioMAP Diversity Plus: hDFCGF Assay (AID 2283059).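 Further: curves fitted for both rise and fall of signal versus DMSO baseline.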 The following applies: primary human foreskin fibroblasts. A digest of the protocol:
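Sub-confluent human foreskin fibroblast cultures receive test chemical […]. Relative cell number is quantified by sulforhodamine B staining (0.1%, after 10% TCA fixation) at 560 nm, with bidirectional fitting referenced to DMSO.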

Read-out in assay [10]: Macrophage colony-stimulating factor (MCSF), CSF1 (gene 1435)
Description: BSK_hDFCGF_MCSF: BioMAP Diversity Plus: hDFCGF Assay for Macrophage colony-stimulating factor (MCSF) Biomarker Activity (AID 2283060). The following applies: primary human foreskin fibroblasts; actives raise or lower the signal. A digest of the protocol:
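M-CSF levels read by ELISA at 24 h post-dosing in human skin fibroblasts. Parallel cultures stained with SRB assessed cytotoxicity at the same time point; response fitted in both directions against the DMSO baseline.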

Assay [11] in a line: BSK_hDFCGF_SRB: Viability Assessment in the BioMAP Diversity Plus: hDFCGF Assay (AID 2283061).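 Further: cells exposed to compound for 24 h before the read.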 The following applies: primary human foreskin fibroblasts. A digest of the protocol: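 Viability was read as total protein: after 10% TCA fixation, wells were stained with 0.1% sulforhodamine B and read at 560 nm. Primary human foreskin fibroblasts were dosed for 24 h, with bidirectional fitting versus DMSO.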

Read-out in assay [12]: TIMP metallopeptidase inhibitor 1 (TIMP1), TIMP1 (gene 7076)
Description: BSK_hDFCGF_TIMP1: BioMAP Diversity Plus: hDFCGF Assay for TIMP metallopeptidase inhibitor 1 (TIMP1) Biomarker Activity (AID 2283062). The settings on record: primary human foreskin fibroblasts; actives raise or lower the signal. A digest of the protocol:
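TIMP-1 measured by ELISA 24 h after chemical dosing of primary human skin fibroblasts, with gain or loss fitted relative to DMSO. Parallel SRB staining (560 nm) monitored overt cytotoxicity.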

Read-out in assay [13]: Matrix Metallopeptidase 1 (MMP1), MMP1 (gene 4312)
Description: BSK_hDFCGF_MMP1: BioMAP Diversity Plus: hDFCGF Assay for Matrix Metallopeptidase 1 (MMP1) Biomarker Activity (AID 2283064). The settings on record: primary human foreskin fibroblasts; actives raise or lower the signal. Put shortly:
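hDFCGF primary fibroblasts (human foreskin); chemical added; 24 h; MMP1 by ELISA; bidirectional fit vs DMSO.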

Read-out in assay [14]: Vascular cell adhesion molecule 1 (VCAM1), VCAM1 (gene 7412)
Description: BSK_hDFCGF_VCAM1: BioMAP Diversity Plus: hDFCGF Assay for Vascular cell adhesion molecule 1 (VCAM1) Biomarker Activity (AID 2283065).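 On AC50: VCAM-1 protein level quantified by ELISA after 24 h chemical exposure.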 The settings on record: primary human foreskin fibroblasts; actives raise or lower the signal. Put shortly:
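ELISA readout of VCAM-1 on human dermal fibroblast primary cultures, 24 h after chemical exposure. Gain or loss of signal fitted in both directions against DMSO baseline.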

Read-out in assay [15]: Plasminogen activator inhibitor-1 (PAI1), SERPINE1 (gene 5054)
Description: BSK_hDFCGF_PAI1: BioMAP Diversity Plus: hDFCGF Assay for Plasminogen activator inhibitor-1 (PAI1) Biomarker Activity (AID 2283066). The settings on record: primary human foreskin fibroblasts; actives raise or lower the signal. Put shortly:
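Human foreskin fibroblast primary cells, 24 h chemical exposure; PAI-1 measured by ELISA. Bidirectional fitting relative to DMSO; parallel cultures stained with SRB for total protein to flag overt cytotoxicity.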

Read-out in assay [16]: Interferon-gamma inducible Protein 10 (IP10), CXCL10 (gene 3627)
Description: BSK_KF3CT_IP10: BioMAP Diversity Plus: KF3CT Assay for Interferon-gamma inducible Protein 10 (IP10) Biomarker Activity (AID 2283068). The settings on record: primary human keratinocytes with fibroblasts; actives raise or lower the signal. Put shortly: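 ELISA read-out of IP-10 after 24 h chemical dosing of human skin primary co-culture (keratinocytes, foreskin fibroblasts). Gain or loss of signal relative to DMSO, bidirectional curve fit.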

A short description of assay [17]: BSK_KF3CT_SRB: Viability Assessment in the BioMAP Diversity Plus: KF3CT Assay (AID 2283069).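 Further: total protein by sulforhodamine B staining as a cytotoxicity measure; read 24 h after compound addition.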 The settings on record: primary human keratinocytes with fibroblasts. Put shortly:
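Keratinocytes co-cultured with foreskin fibroblasts (human primary); chemical added, 24 h; fix 10% TCA, stain 0.1% SRB, A560. Bidirectional fit vs DMSO.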

Read-out in assay [18]: Monokine induced gamma interferon (MIG), CXCL9 (gene 4283)
Description: BSK_hDFCGF_MIG: BioMAP Diversity Plus: hDFCGF Assay for Monokine induced gamma interferon (MIG) Biomarker Activity (AID 2283063). The following applies: primary human foreskin fibroblasts; actives raise or lower the signal. Put shortly:
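Human primary foreskin fibroblasts in the hDFCGF system, exposed to test chemical for 24 h; MIG measured by ELISA. Bidirectional curve fitting against DMSO negative control as activity baseline.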

Read-out in assay [19]: Intercellular Adhesion Molecule 1 (ICAM1), ICAM1 (gene 3383)
Description: BSK_KF3CT_ICAM1: BioMAP Diversity Plus: KF3CT Assay for Intercellular Adhesion Molecule 1 (ICAM1) Biomarker Activity (AID 2283067). The following applies: primary human keratinocytes with fibroblasts; actives raise or lower the signal. Put shortly:
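Cell-surface ICAM-1 was measured by ELISA 24 h after dosing primary human skin keratinocytes co-cultured with fibroblasts. Parallel SRB staining tracked overt cytotoxicity. Gain or loss of signal was fitted relative to DMSO.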

Activity calls are given as the source filed them. How the source made its calls: active means hit-call score of the fitted dose curve at least 0.9, where 1 is the maximum; inactive means score below 0.9.

Consider `O=C(O)C(F)(F)C(F)(F)C(F)(F)C(F)(F)C(=O)O`, for which the result in [1], in [2], in assay [3], in assay [4], in [5] and in assay [6] was inactive. Further, the outcome in [7], in assay [8], in [9], in assay [10], in [11] and in [12] was inactive. Moreover, the outcome in assay [13], in [14], in assay [15], in assay [16] and in assay [17] was inactive.
Turning to `COc1ccc(C(=O)c2ccccc2)c(O)c1`, the outcome in assay [1], in assay [2], in [4], in assay [5], in assay [6] and in assay [7] was inactive. The result in assay [8], in assay [9], in assay [10], in assay [11], in [12] and in assay [13] was inactive. For the same molecule, the outcome in assay [14], in assay [15], in [16] and in assay [17] was inactive. Also, the AC50 in assay [3] is 20 µM (active).
Turning to `CC(C)CCCCCOC(=O)CS`, the result in [1], in assay [2], in assay [3], in assay [4], in assay [5] and in assay [6] was inactive. The outcome in assay [7], in assay [8], in [9], in [10], in assay [11] and in assay [12] was inactive. Also, the result in assay [18], in assay [13], in assay [14], in assay [16] and in assay [17] was inactive. Moreover, the AC50 in [15] is 9.15 µM (active).
`CCCCC1C(=O)N(c2ccccc2)N(c2ccccc2)C1=O`: the outcome in assay [1], in assay [2], in [3], in assay [4], in assay [5] and in assay [6] was inactive. The result in assay [7], in [8], in [9], in assay [10], in assay [11] and in assay [12] was inactive. The result in assay [13], in assay [14], in assay [15], in assay [19], in assay [16] and in assay [17] was inactive.
Regarding `CC/C=C\CCOC(=O)c1ccccc1O`, the AC50 in assay [1] is 34.5 µM (active); in assay [3], 20 µM (active); in assay [4] it was 13.7 µM (active); in assay [5], 36.3 µM (active); in [6], 32.1 µM (active); in assay [7], 11.8 µM (active). Further, the AC50 in [9] is 10 µM (active); in assay [10], 13.1 µM (active); in assay [11], 13.7 µM (active); in assay [12], 12.4 µM (active); in [13], 13.3 µM (active); in assay [14], 14.9 µM (active). The AC50 is 11.6 µM (active) in assay [15], 31 µM (active) in [16] and 28.8 µM (active) in assay [17]. The result in assay [2] and in [8] was inactive.
Regarding `CC(Cl)COP(=O)(OCC(C)Cl)OCC(C)Cl` (configuration not stated), the result in assay [1], in [2], in assay [3], in assay [4], in [5] and in assay [6] was inactive. The result in [7], in assay [8], in assay [9], in assay [10], in assay [11] and in [12] was inactive. Also, the result in assay [13], in assay [14], in [15], in assay [16] and in assay [17] was inactive.
With `CCN1CN(CC)CN(CC)C1`, the outcome in assay [1], in assay [2], in [3], in assay [4], in assay [5] and in assay [6] was inactive. For the same molecule, the outcome in [7], in assay [8], in [9], in [10], in assay [11] and in assay [12] was inactive. For the same molecule, the result in assay [13], in assay [14], in [15], in [19], in assay [16] and in assay [17] was inactive.
